In ChEMBL document CHEMBL3988442, “University of Dundee, Small-Polar-MMV Screening Library” (2021) one finds Percent Effect data, which are given here for 8 compounds.

For some of these results: Measured potencies and affinities stand elsewhere.

Common to all, as to design: scale not given: direction of the effect not stated beside the values
The target in test [1] is Protein translocase subunit SecA (Escherichia coli (strain K12)) (UniProt P10408). The experiment in a line: Assay to Identify E. coli SecA ATPase Inhibitors. The test is classed as functional. The conditions noted are these: 30 µM.
Protein translocase subunit SecA (Escherichia coli (strain K12)), sequence (P10408 whole entry): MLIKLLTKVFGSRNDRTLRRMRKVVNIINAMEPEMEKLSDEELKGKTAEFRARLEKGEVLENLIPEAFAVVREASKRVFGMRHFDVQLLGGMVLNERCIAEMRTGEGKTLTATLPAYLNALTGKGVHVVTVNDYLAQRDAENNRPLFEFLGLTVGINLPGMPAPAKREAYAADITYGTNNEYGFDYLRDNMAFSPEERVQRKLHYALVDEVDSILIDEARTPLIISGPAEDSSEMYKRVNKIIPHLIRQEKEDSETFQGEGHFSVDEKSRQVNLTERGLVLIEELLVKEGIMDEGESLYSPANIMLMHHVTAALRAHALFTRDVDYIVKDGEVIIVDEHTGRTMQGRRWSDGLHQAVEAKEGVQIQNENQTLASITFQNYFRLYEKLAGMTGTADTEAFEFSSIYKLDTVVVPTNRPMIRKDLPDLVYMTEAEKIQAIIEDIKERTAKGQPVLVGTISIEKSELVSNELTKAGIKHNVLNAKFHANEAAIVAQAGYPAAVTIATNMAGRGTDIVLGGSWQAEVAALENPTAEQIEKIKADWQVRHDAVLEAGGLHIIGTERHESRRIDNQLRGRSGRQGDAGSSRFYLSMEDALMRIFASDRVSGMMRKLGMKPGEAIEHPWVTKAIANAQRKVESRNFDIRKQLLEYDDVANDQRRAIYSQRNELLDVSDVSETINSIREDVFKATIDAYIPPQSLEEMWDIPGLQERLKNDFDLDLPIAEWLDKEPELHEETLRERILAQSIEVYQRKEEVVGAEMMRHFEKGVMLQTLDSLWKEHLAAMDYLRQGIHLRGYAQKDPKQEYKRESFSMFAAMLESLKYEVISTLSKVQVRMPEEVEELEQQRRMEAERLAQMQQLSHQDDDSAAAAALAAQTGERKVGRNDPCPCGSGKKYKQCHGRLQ
The target of test [2] is T1, Ubiquitin-activating enzyme e1, putative (Leishmania donovani (strain BPK282A1)) (UniProt E9BSI1).
T1 sequence (whole entry): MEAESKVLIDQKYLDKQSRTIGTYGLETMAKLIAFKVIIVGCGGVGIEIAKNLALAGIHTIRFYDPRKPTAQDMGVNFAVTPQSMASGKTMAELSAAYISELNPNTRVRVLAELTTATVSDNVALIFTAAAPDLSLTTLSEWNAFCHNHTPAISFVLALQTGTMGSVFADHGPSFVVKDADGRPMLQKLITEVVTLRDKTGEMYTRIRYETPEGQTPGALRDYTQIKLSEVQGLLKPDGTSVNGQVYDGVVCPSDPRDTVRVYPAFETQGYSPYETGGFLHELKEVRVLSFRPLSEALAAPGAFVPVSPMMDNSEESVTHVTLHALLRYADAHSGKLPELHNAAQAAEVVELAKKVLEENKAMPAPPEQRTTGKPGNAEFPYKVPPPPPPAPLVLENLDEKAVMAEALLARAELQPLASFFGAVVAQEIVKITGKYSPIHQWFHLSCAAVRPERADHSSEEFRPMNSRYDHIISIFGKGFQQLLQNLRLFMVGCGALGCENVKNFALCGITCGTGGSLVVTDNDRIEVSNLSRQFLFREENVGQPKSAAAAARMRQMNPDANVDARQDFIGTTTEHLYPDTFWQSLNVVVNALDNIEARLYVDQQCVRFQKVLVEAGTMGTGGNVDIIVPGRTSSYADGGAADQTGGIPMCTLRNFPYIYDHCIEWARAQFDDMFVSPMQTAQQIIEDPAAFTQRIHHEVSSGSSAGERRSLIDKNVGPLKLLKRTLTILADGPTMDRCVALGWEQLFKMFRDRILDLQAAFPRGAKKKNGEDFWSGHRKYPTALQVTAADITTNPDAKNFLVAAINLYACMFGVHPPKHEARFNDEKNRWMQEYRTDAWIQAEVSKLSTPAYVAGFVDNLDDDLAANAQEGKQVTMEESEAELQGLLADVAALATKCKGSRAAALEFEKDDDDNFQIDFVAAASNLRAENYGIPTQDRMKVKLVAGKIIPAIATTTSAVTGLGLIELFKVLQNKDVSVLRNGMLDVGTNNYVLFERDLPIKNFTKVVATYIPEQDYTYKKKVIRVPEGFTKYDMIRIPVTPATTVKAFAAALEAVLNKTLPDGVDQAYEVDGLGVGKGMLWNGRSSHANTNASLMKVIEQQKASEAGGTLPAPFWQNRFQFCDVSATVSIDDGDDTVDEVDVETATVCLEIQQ
Nature of the test: Leishmania donovani Ubiquitin Activating Enzyme (LdE1). As to conditions: 30 µM. The test is classed as functional.

Test [3] has as its target AMP-activated protein kinase, AMPK (Homo sapiens) (UniProt P54646+O43741+P54619+Q9UGJ0+Q9Y478+Q13131+Q9UGI9). The experiment in a line: AMP-dependent Kinase enzyme assay. An in vitro enzyme assay that detects ADP turnover that is directly proportional to AMPK activity. This uses naive AMPK that is activated during the assay with MK-8722. The test is classed as functional. The conditions noted are these: 30 µM.

In test [4] the target is Sialic acid-binding Ig-like lectin 9 (Homo sapiens) (UniProt Q9Y336). Nature of the test: Hs-Siglec9 ALPHAscreen SOP 20170721. As to conditions: 10 µM.
Sialic acid-binding Ig-like lectin 9 (Homo sapiens), sequence (Q9Y336 whole entry): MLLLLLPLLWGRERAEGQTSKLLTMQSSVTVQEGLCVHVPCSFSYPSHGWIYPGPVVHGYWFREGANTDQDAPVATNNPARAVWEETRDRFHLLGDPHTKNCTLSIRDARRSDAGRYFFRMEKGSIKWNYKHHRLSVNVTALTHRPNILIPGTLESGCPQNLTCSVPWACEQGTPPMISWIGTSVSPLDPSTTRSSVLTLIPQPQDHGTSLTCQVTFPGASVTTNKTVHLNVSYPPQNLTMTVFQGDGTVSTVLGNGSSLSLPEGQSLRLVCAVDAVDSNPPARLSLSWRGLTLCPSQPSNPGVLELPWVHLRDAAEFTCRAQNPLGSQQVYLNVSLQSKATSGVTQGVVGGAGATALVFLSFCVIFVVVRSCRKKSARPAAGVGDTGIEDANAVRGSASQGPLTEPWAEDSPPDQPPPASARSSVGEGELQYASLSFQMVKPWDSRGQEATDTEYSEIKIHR
For a further test, the system named is Trypanosoma cruzi. Nature of the test: Trypanosoma cruzi phosphomannomutase and mannose-1-phosphate guanylyltransferase assay. The test is classed as functional. The conditions noted are these: 10 µM.
Test [5] has as its target T2, Arginase-2, mitochondrial (Homo sapiens) (UniProt P78540).
T2 sequence (whole entry): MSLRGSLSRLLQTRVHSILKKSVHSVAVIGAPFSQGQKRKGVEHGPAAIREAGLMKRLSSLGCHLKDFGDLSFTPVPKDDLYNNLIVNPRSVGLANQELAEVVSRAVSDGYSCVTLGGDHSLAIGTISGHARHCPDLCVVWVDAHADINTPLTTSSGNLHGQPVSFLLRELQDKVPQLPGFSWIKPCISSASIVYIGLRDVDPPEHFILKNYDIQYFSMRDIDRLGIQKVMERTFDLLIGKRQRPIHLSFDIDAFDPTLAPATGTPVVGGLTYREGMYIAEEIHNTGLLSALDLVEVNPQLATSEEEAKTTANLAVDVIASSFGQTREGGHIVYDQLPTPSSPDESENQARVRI
Nature of the test: in vitro enzyme assay to detect the production of urea directly proportional to the activity of Arginase II. Also: in the data most compounds retested in dose-response had high values. Format: functional. The conditions noted are these: 33.3 µM.

The target of test [6] is T3, Proteasome subunit beta (Trypanosoma cruzi) (UniProt O96673).
T3 sequence (whole entry): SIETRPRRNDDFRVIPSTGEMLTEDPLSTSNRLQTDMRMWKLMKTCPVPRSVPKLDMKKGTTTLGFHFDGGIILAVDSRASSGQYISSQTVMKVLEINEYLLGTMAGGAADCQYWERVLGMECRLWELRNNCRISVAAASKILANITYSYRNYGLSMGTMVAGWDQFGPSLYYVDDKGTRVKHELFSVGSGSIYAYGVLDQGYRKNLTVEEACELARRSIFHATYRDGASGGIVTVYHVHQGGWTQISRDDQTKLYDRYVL
Nature of the test: Trypanosoma cruzi proteasome chymotrypsin-like activity (TcProtChymo) assay. Also: in the data most compounds retested in dose-response had high values. The test is classed as functional. The conditions noted are these: 9.37 µM.

The species entered for another test is Homo sapiens. The experiment in a line: To identify inhibition of the IFN signalling (Jak-Stat) pathway via expression of an eGFP reporter gene under the control of an IFN-stimulated response element (ISRE) containing MxA promoter. Format: functional. The conditions noted are these: 30 µM. In general terms: Reporter assays use an easily measured gene product as a stand-in for the process of interest.

Test [7] deals with T4, Tyrosyl-tRNA synthetase, putative (Trypanosoma cruzi (strain CL Brener)) (UniProt Q4DSP6).
T4 sequence (whole entry): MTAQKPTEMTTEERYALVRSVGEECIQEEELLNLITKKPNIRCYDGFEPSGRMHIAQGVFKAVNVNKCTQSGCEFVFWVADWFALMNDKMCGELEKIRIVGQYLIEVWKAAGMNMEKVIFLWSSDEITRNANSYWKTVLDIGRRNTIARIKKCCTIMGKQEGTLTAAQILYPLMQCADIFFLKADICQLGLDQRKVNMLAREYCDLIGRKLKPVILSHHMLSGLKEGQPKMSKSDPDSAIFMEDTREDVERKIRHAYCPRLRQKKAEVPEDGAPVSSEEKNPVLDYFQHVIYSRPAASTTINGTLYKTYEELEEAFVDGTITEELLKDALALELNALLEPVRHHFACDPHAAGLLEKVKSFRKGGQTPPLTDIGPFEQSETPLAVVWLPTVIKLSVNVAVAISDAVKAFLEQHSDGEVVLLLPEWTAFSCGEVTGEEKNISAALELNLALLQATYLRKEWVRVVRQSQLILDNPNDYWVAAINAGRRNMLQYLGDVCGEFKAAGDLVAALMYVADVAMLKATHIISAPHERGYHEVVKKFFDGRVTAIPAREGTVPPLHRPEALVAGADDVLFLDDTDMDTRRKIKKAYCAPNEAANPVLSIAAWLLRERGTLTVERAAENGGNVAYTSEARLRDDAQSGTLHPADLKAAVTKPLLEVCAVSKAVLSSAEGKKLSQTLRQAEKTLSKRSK
Nature of the test: Trypanosoma cruzi tyrosyl tRNA synthetase (TcYRS) _High Tyrosine SOP. Also: in the data most compounds retested in dose-response had high values. Format: functional. The conditions noted are these: 30 µM.

In test [8] the target is T4, Tyrosyl-tRNA synthetase, putative (Trypanosoma cruzi (strain CL Brener)). Nature of the test: Trypanosoma cruzi tyrosyl tRNA synthetase (TcYRS) SOP. Format: functional. As to conditions: 30 µM.
Test [9] deals with Chromo domain-containing protein 1 (Saccharomyces cerevisiae (strain ATCC 204508 / S288c) (Baker's yeast)) (UniProt P32657). The experiment in a line: ScCHD-1 Enzyme Inhibition Assay. Also: in the data most compounds retested in dose-response had high values. The test is classed as functional. As to conditions: 30 µM.
Chromo domain-containing protein 1 (Saccharomyces cerevisiae (strain ATCC 204508 / S288c) (Baker's yeast)), sequence (P32657 whole entry, the tested form may be a part): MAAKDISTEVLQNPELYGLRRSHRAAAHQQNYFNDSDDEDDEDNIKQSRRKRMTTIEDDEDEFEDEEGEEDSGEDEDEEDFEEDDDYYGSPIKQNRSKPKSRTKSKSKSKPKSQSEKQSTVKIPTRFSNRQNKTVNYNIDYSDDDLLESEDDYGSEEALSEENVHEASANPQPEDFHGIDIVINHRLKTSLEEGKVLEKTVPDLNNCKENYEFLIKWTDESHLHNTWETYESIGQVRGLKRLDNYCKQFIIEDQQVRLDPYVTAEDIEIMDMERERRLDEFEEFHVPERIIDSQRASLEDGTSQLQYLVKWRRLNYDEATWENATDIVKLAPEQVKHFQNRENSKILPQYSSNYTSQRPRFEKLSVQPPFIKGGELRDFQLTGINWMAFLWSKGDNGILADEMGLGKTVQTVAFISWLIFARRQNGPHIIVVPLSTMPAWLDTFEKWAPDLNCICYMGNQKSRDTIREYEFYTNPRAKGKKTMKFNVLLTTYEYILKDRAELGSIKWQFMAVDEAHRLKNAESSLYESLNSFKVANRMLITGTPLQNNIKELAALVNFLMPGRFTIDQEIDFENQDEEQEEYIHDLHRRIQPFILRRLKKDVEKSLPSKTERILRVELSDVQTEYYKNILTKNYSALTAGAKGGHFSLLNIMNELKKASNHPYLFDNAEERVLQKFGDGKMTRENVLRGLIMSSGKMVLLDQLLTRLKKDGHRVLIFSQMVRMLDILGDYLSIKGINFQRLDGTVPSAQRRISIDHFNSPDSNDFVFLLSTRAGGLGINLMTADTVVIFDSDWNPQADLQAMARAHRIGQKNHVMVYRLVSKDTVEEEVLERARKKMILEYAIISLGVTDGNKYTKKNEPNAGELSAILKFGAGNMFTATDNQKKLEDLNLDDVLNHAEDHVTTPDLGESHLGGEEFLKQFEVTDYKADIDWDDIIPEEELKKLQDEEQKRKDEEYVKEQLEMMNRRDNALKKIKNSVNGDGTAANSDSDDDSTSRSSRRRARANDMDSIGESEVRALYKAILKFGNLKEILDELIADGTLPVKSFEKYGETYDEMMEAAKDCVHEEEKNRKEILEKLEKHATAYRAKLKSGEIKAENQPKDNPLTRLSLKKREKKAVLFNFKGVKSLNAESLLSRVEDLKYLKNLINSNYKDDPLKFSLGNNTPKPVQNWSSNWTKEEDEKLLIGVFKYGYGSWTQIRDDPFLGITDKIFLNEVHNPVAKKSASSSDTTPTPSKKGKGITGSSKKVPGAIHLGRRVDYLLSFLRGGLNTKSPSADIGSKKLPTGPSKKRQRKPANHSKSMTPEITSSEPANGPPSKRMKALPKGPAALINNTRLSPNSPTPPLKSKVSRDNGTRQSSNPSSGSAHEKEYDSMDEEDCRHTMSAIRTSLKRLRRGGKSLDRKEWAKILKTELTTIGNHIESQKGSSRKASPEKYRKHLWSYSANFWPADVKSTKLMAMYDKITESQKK

On to `O=C(NCc1cncc2c1CCN(Cc1cccs1)C2)C1CC1`, for which the Percent Effect was 1.73% in test [1]; 8% in [2]; 3.65% in test [3]; -13.1% in [4]; -9.65% in the test on Trypanosoma cruzi; 9.56% in test [5]. The Percent Effect was 21.2% in test [6]; 5.35% in the test filed under Homo sapiens; 5.32% in test [7]; 6.41% in [8]; 0.102% in test [9].

In the case of `O=C(Nc1cccc(Cl)c1)c1nn(C2CCS(=O)(=O)C2)c2c1CCCC2` (stereo not drawn), the Percent Effect in [1] was -5%; in test [2], -7.89%; in test [3], 10.5%; in [4], 6.51%; with Trypanosoma cruzi it was -1.27%; in [5], -3.55%. Besides, the Percent Effect in test [6] was 12.4%; in the test listed under Homo sapiens, -5.46%; in test [7], -1.06%; in test [8], 2.6%; in test [9], -5.58%.

As to `Cc1cnn(CCNCc2csc(C)n2)c1`, the Percent Effect in test [1] is -1.46%; in test [2], -5.33%; in test [3] it was -1.53%; in test [4] it was -3.7%; with Trypanosoma cruzi it was -0.876%; in test [5], -2.6%. The Percent Effect in [6] turned out to be 7.5%; in the test listed under Homo sapiens it was 1.61%; in test [7] it was 3.83%; in test [8] it was 6.17%; in [9] it was 0.841%.

As for `COc1ccc(C(=O)N2CCCC2c2ccco2)cc1OC` (stereo not drawn), the Percent Effect in test [1] is 2.38%; in [2] it was 2.6%; in [3], -1.48%; in test [4], -11.9%; with Trypanosoma cruzi, -4.24%; in [5], -1.94%. Also, the Percent Effect is 14.8% in test [6]; 9.23% in the test listed under Homo sapiens; 3.17% in [7]; 8.97% in test [8]; -10.7% in test [9].

Consider `C[C@@H]1C[C@@H]2CCN(C(=O)c3cnccn3)C[C@H]2O1`, for which the Percent Effect in [1] is -2.4%; in test [2], -2.7%; in [3] it was 5.23%; in [4], -2.15%; with Trypanosoma cruzi, -1.95%; in [5] it was 0.417%. The Percent Effect in test [6] is -0.592%; in the test filed under Homo sapiens it was 3.34%; in test [7], 1.98%; in test [8] it was -3.66%; in [9] it was -0.0529%.

As for `c1ccc2oc(NC3CCCN(Cc4noc(C5CC5)n4)C3)nc2c1` (stereo not drawn), the Percent Effect in test [1] was -1.73%; in test [2], -5.41%; in test [3], -1.19%; in [4], -0.829%; in the test on Trypanosoma cruzi, 4.63%; in test [5], 3.81%. In addition, the Percent Effect in [6] is 7.93%; in the test filed under Homo sapiens it was -1.13%; in test [7], 2.65%; in test [8], 4.88%; in test [9] it was 5.42%.

Take `Cc1noc(C2CCC3(CCN(C(=O)C4=CCCCC4)CC3)O2)n1` (stereo not drawn): the Percent Effect is -7.11% in test [1]; 10.8% in test [2]; -5.86% in test [3]; 30.2% in test [4]; 3.42% in the test with Trypanosoma cruzi; 3.23% in [5]. Moreover, the Percent Effect in test [6] is 8.67%; in the test listed under Homo sapiens it was 3.52%; in test [7] it was 8.6%; in [8], 16.1%; in test [9], -7.09%.

For `CC(C)(C)c1cnc(CN2CCC(c3ccnn3CCO)CC2)o1`, the Percent Effect was -2.61% in test [1]; 2.53% in [2]; 7.52% in test [3]; 9.51% in test [4]; 7.46% in the test with Trypanosoma cruzi; -3.42% in [5]. Besides, the Percent Effect in test [6] is -3.69%; in the test listed under Homo sapiens, 20.2%; in [7] it was 3.45%; in test [8], 11.4%; in test [9], -1.55%.
